The test system of the test is Leishmania donovani. Description: Leishmania intramacrophage assay. On the set-up: scale not given: in the data most compounds retested in dose-response had high values. Format: functional, organism-based.

Screen size: about 69,000 compounds; about 1,000 (1.4%) showed an effect of 50% or more. The full list was thinned out, with strong results kept by preference.

In the case of `Cc1nccn1CCCN1CCCC(c2nccn2C)C1` (configuration not stated), the “Percent Effect” value (30.3 µM, […]) was 28.64%.
On the same count and under the same terms, next, `Cc1cnn(CCNCc2c(C)nn(-c3ccccc3)c2C)c1`: -2.378%; `CC(C)c1nc(C(=O)N2C[C@H](C(C)C)[C@@H](N)C2)cs1`: 39.61%.
On the same count and under the same terms, the result for `COCCn1nc(C(=O)N2CCN(C)CC2C)ccc1=O` (configuration not stated) reads 4.243%.
Turning to `CCCc1nnsc1C(=O)NCC1CCN(c2ccccn2)CC1`, the “Percent Effect” value (30 µM, 30.03 µM) was determined as 33.4%.
On to `CCCc1nnsc1C(=O)NCC1CCN(c2ncccn2)CC1`, for which the “Percent Effect” value (30.3 µM, […]) worked out at 10.89%.
The same measure, in the same setting: next, `Cc1nnsc1C(=O)NCC1CCN(c2ccccn2)CC1`: 51.71%.
On to `COCC(C)NC(=O)c1cc(C)n(-c2cccc(OC)c2)c1C` (configuration not stated), for which, under “30 µM”, the “Percent Effect” value is given as 9.783%.
The same measure, in the same setting: next, `CCNc1cc2c(nn1)CCN(C(=O)c1ccsc1)C2`: 18.6%.
For the compound `COCc1ccc(CNC(=O)C2=NN(c3ccccc3)C(=O)CN2)cc1`, under “30 µM, 30.03 µM”, the “Percent Effect” value worked out at 41.01%.
Still for that read-out and setting: next, `COc1ccccc1CNC(=O)C1=NN(c2ccc(C)cc2)C(=O)CN1`: 61.91%.
For `N#Cc1ccc(CNC(=O)C2=NN(c3ccccc3)C(=O)CN2)cc1`, under “30.3 µM, […]”, the “Percent Effect” value was found to be 17.15%.
As for `COc1ncccc1CNC(=O)C1=NN(c2ccccc2)C(=O)CN1`, the “Percent Effect” value (30.3 µM, […]) was -11.09%.
Same read-out and setting: next, `COc1ccc(CNC(=O)C2=NN(c3ccc(C)cc3)C(=O)CN2)cc1`: 51.58%; `COc1ccc(C)cc1CNC(=O)C1=NN(c2ccccc2)C(=O)CN1`: 34.24%.
For `CC(C)CN1CCC2(CCN(Cc3nccs3)CC2)C1=O.O=C(O)C(F)(F)F`, under “30.3 µM, […]”, the “Percent Effect” value is reported as 12.73%.
`Cn1cncc1CN1CCCC1c1cncc(Oc2ccc(F)cc2)n1` (configuration not stated): the “Percent Effect” value (30.3 µM, […]) worked out at 23.83%.
On the same count and under the same terms, the result for `CN(CCC#N)C(=O)CN1CCCN(Cc2noc(C3CC3)n2)CC1` reads 25.2%; that for `O=C(c1ccc(F)c(F)c1)N1CCCCC1c1nc[nH]n1` (configuration not stated), -8.926%; that for `Cc1cc2nc(C(C)C)cc(N3CCC(Oc4ncccn4)CC3)n2n1`, 83.06%.
On the same count and under the same terms, next, `O=C(Nc1cccc(OCC(F)F)n1)c1ccncc1F`: 29.54%; `COc1cccc(CN2C[C@@H]3COC[C@]3(CNC(=O)C3CC3)C2)c1.O=C(O)C(F)(F)F`: 43.72%.
Same read-out and setting: the result for `O=C(NC1CCOCC1)c1cccc(C2CCCNC2)c1` (configuration not stated) reads -13.02%; that for `CN(CC(=O)Nc1ccccc1C(=O)NC1CC1)Cc1ccccc1Cl`, 31.64%.
For the compound `Cc1cnc(C)c(N2CCCC(CO)(Cc3cccc(Cl)c3)C2)n1` (configuration not stated), the “Percent Effect” value (30.3 µM, […]) is recorded as -33.57%.
Regarding `CC(CN1CCCC1=O)NC(=O)Nc1cccnc1-n1cccn1` (configuration not stated), for the setting “30.3 µM, […]”, the “Percent Effect” value is on record as -2.319%.
Still for that read-out and setting: the result for `CCn1c(N)nc2cc(C(=O)NCCc3ccncc3)cnc21` reads 62.87%; that for `CCc1c(C(=O)N2CCN(C)[C@@H]3CS(=O)(=O)C[C@@H]32)[nH]c2ccccc12`, -15.51%.
For `CC(C)(C)NC(=O)C1CSCN1S(=O)(=O)c1ccccc1F` (configuration not stated), the “Percent Effect” value (30.3 µM, […]) is -3.758%.
Same read-out and setting: next, `COc1ccccc1Nc1nc2c(C)nn(C)c2c(=O)n1C`: -67.83%; `O=C(c1cocn1)N1CCC2(CC1)CC(OCC1CC1)CO2` (configuration not stated): 52.58%; `Cc1ccc(CC(=O)NCC(O)c2ccc(Cl)cc2Cl)cn1` (configuration not stated): -16.89%.
On the same count and under the same terms, the result for `COc1ccc(F)cc1-c1ccccc1CC1(C(=O)O)CCOCC1` reads -18.67%; that for `Cc1nn(C)c(C)c1-c1cnc(C2CCCN(S(C)(=O)=O)C2)cn1` (configuration not stated), 19.29%; that for `COCCNC(=O)c1c(-n2cnnn2)sc2c1CCCC2`, 53.45%.
Regarding `CCn1c(N)nc2cc(C(=O)NCCc3ccccc3F)cnc21`, the “Percent Effect” value (30.3 µM, […]) turned out to be -34.47%.
Turning to `Cc1nc(CN2CCCC(NCCOc3ccccc3)C2)no1` (configuration not stated), under “30 µM, 30.03 µM”, the “Percent Effect” value was 33.1%.
For `Clc1ccccc1-c1cc(CNc2ncnc3c2CCNCC3)no1`, the “Percent Effect” value (30.3 µM, […]) is listed as 94.85%.
The same measure, in the same setting: next, `Cc1cc(C(=O)N2C[C@@H]3[C@@H](CN(C)CCc4ccccn4)[C@@H]3C2)c(C)o1`: -26.53%.
Regarding `CN1CCN(c2ncc3c(=O)n(-c4cccc(F)c4)c(=O)[nH]c3n2)CC1`, the “Percent Effect” value (30 µM, 30.03 µM) was determined as 19.86%.
With `CC1(C)Cc2c(cnn2-c2ccccc2)C(NC2CCSCC2)C1` (configuration not stated), where the note is “30.3 µM, […]”, the “Percent Effect” value is recorded as 17.91%.
Take `COc1ccc([C@@H]2C[C@H](NC(C)=O)C[C@H](CCc3ccccc3)O2)cn1`: for the setting “30.3 µM, […]”, the “Percent Effect” value was determined as 22.12%.
As for `CCCOc1ccccc1CCCNc1ncnc2oc(C)nc12`, the “Percent Effect” value (30.3 µM, […]) was 83.62%.
The same measure, in the same setting: the result for `CCc1nc2c(NCC3COc4c(cccc4OC)C3)ncnc2o1` (configuration not stated) reads 45.88%; that for `c1ccc(CN2CCC(CNc3ncnc4c3CCNCC4)CC2)cc1`, -23.91%.
Same read-out and setting: next, `Cc1cccc2c1N(C)C(=O)C21CC(=O)Nc2c1cnn2C(C)(C)C` (configuration not stated): -18.37%.
Regarding `COc1ccc(S(=O)(=O)NCc2cccnc2N(C)C)cc1F`, where the note is “30 µM, 30.03 µM”, the “Percent Effect” value is 58.31%.
In the case of `CN(C)c1ncccc1CNS(=O)(=O)c1ccc(F)c(F)c1`, the “Percent Effect” value (30 µM) is listed as 32.33%.
On to `CCOc1ccc(S(=O)(=O)NCc2cccnc2N(C)C)cc1`, for which the “Percent Effect” value (30 µM, 30.03 µM) was 61.25%.
For `COc1ccc(S(=O)(=O)NCc2cccnc2N(C)C)cc1`, the “Percent Effect” value (30 µM) is 27.65%.
Still for that read-out and setting: the result for `CN(C)c1ncccc1CNS(=O)(=O)c1cc(F)cc(F)c1` reads 13.05%; that for `CCOC(=O)c1ccc(S(=O)(=O)NCc2cccnc2N(C)C)cc1`, 21.62%.

Values taken from ChEMBL document CHEMBL3988442, “University of Dundee, Small-Polar-MMV Screening Library” (2021).
